For part of these data: Measured potencies and affinities stand elsewhere. Active and inactive are the calls of the source.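 The calls were made as follows, unless noted: active = primary screen hit whose fluorescence ratio, in both repeats, exceeds the weak agonist control mean by 3 SD; inactive = the rest.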
How the values were obtained:
[1] = tested on: TRPC4 beta (transient receptor potential cation channel C4), mouse; assay: TRPC4 cation channel opening, retest – cell-based, Fluo4 calcium, HEK293 TRPC4beta/mu-opioid, duplicates, 10 µM, confirmation (AID 2426;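 active = fluorescence ratio normalized to control raised more than 50% in primary screen plus both repeat runs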;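 as to activation: percent rise of integrated ratio over buffer wells lacking compound which define 0%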); settings: Fluo4 calcium fluorescence, at 10 µM; hits give high values
[2] = tested on: transient receptor potential cation channel C4 beta (TRPC4), mouse; assay: TRPC4 cation channel opening, second retest – cell-based, second round, Fluo4, HEK293 TRPC4beta/mu-opioid, 1 µM, confirmation (AID 2461;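 active = primary screen active and over 50% activation in each of two duplicate runs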;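 as to activation: 0% = wells without test compound as baseline of integrated fluorescence ratio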); settings: Fluo4 calcium fluorescence, at 1 µM; hits give high values
[3] = tested on: TRPC4 (transient receptor potential cation channel C4 beta), mouse; assay: potentiation of DAMGO EC20 TRPC4 response – cell-based, second round, Fluo-4, HEK293 TRPC4beta/mu-opioid, 1 µM, confirmation (AID 2554); settings: DAMGO EC20, Fluo-4 calcium flux, at 1 µM; hits give high values
[4] = tested on: TRPC4 beta (transient receptor potential cation channel C4), mouse; assay: potentiation of DAMGO EC20 TRPC4 response – cell-based, Fluo-4, HEK293 TRPC4beta/mu-opioid, confirmation (AID 2555;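 active = primary screen hit whose calcium fluorescence ratio, in both repeats, exceeds the weak agonist control mean by 3 SD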); settings: DAMGO EC20, Fluo-4 calcium flux, at 10 µM; hits give high values
[5] = molecular target: Short transient receptor potential channel 4 (Mus musculus) (UniProt Q9QUQ5); assay: blockers of DAMGO-evoked TRPC4 calcium flux – cell-based, Fluo4, HEK293 TRPC4beta/mu-opioid, confirmation (AID 2636;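 active = calcium signal cut by more than 3 SD below the full-agonist control yet still positive, in both repeats and the earlier primary screen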); settings: at 10 µM; hits give high values
Sequence of Short transient receptor potential channel 4 (Mus musculus) (Q9QUQ5 whole entry, looked up): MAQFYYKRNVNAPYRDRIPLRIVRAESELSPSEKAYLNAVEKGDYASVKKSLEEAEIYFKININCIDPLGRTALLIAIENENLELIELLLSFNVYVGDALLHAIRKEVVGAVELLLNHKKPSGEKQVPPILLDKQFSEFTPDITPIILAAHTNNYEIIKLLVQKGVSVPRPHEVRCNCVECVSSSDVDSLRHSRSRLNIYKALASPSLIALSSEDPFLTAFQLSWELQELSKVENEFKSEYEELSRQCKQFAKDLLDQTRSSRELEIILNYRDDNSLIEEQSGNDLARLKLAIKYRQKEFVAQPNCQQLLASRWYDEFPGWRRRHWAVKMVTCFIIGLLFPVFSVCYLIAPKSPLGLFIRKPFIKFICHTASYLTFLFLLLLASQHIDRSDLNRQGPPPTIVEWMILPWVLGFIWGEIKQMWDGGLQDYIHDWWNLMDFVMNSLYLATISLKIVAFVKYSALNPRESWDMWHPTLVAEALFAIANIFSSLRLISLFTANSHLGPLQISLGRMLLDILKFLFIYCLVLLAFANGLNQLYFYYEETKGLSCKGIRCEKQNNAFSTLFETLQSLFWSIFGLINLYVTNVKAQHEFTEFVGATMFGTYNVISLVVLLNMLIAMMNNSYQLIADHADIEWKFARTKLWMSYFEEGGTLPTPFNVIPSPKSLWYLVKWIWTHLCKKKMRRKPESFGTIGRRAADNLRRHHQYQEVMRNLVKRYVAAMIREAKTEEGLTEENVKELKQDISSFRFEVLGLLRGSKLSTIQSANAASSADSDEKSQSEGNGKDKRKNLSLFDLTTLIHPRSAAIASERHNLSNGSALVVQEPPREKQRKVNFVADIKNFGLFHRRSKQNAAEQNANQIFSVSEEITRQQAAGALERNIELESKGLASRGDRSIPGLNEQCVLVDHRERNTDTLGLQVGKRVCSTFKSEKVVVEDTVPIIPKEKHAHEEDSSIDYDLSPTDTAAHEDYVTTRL

[6] = molecular target: Short transient receptor potential channel 4 (Mus musculus) (UniProt Q9QUQ5); assay: blockers of DAMGO-evoked TRPC4 calcium flux – cell-based, second round, Fluo4, HEK293 TRPC4beta/mu-opioid, 1 µM, confirmation (AID 2637;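 active = calcium signal ratio cut to more than 3 SD under the fully stimulated control mean yet still positive, in both repeats and the primary screen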); settings: at 1 µM; hits give high values
[7] = molecular target: Short transient receptor potential channel 4 (Mus musculus) (UniProt Q9QUQ5); assay: potentiation of DAMGO-evoked TRPC4 calcium signal – cell-based, HEK293 TRPC4/mu-opioid, Fluo-4 calcium, EC20 DAMGO, dose response (AID 434941;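 active = earlier screen potentiator hit that boosts the TRPC4 ion channel at some dose, with a dose response; inactive = no potentiation, no dose response, or not a prior hit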;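 also: calcium entry triggered by an EC20 dose of DAMGO at the co-expressed mu-opioid receptor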)
[8] = molecular target: Short transient receptor potential channel 4 (Mus musculus) (UniProt Q9QUQ5); assay: block of DAMGO-driven TRPC4 calcium entry – cell-based, HEK293 TRPC4/mu-opioid, Fluo-4 calcium, dose response (AID 434942;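 active = primary screen inhibitor hit that blocks the TRPC4 channel at some tested dose, yielding a dose curve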)
[9] = molecular target: Short transient receptor potential channel 6 (Mus musculus) (UniProt Q61143); assay: TRPC6 blockade by TRPC4 inhibitor hits – cell-based, HEK293, membrane potential dye, duplicate, selectivity assay for TRPC4 inhibitor project, confirmation (AID 434948;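 active = active in primary screen and both duplicates, each dropping signal beyond three positive-control SD with fluorescence still positive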); settings: HEK293 TRPC6, membrane potential dye fluorescence, at 10 µM, stimulated with maximal-effect acetylcholine; hits give high values
Sequence of Short transient receptor potential channel 6 (Mus musculus) (Q61143 whole entry, looked up): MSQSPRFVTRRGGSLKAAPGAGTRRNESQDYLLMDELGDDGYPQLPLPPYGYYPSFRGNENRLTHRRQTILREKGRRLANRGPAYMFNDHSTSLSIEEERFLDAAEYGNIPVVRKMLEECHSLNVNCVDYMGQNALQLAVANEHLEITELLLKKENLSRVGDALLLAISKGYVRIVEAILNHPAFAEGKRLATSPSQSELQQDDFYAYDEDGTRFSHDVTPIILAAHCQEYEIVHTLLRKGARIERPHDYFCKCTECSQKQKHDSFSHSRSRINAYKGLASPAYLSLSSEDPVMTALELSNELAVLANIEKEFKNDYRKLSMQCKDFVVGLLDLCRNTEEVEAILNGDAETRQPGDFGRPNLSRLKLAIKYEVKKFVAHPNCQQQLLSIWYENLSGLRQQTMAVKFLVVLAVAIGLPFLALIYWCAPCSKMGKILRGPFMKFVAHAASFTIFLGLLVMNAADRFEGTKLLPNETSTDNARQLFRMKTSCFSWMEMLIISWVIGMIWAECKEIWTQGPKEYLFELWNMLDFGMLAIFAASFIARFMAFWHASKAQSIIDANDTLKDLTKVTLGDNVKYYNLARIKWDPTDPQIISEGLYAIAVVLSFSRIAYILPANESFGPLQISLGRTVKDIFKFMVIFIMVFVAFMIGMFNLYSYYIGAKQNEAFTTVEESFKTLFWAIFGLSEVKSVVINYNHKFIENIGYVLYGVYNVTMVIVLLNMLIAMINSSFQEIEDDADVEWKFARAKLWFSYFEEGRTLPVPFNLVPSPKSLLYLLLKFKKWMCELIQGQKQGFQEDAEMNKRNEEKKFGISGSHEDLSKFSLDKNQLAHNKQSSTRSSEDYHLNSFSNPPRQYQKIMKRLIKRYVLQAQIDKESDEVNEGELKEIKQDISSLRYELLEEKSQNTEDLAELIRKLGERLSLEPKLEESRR

[10] = molecular target: Short transient receptor potential channel 6 (Mus musculus) (UniProt Q61143); assay: TRPC6 opening by TRPC4 activator hits – cell-based, HEK293, membrane potential dye, duplicate, selectivity assay for TRPC4 activator project, confirmation (AID 434950;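 active = membrane potential signal rise above negative control mean plus 3 SD in both duplicates, also active in the earlier TRPC4 screen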;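 as to activation: 0% = buffer only wells and 100% = acetylcholine maximal-effect wells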); settings: HEK293 TRPC6, membrane potential fluorescence, at 10 µM; activation: hits give high values; outcome: activation
[11] = molecular target: Short transient receptor potential channel 6 (Mus musculus) (UniProt Q61143); assay: positive modulators of mouse TRPC6 channel – HEK293 cells, membrane potential dye, duplicate, selectivity assay for TRPC4 potentiator project, confirmation (AID 434952;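 active = compound raising the membrane signal above positive-control mean plus 3 SD in both repeats, and a primary screen hit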); settings: HEK293 TRPC6, membrane potential dye fluorescence, at 10 µM, maximal acetylcholine added after compound; hits give high values
[12] = molecular target: Short transient receptor potential channel 4 (Mus musculus) (UniProt Q9QUQ5); assay: calcium flux activators in TRPC4/5HT1a cells, counter-screen for TRPC4 activator project, cell-based, second counter screen, HEK293 TRPC4/5HT1a, Fluo-4 (AID 434977;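 active = calcium signal rise above buffer-control mean plus 5 SD in both duplicates, and also a hit in the primary screen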;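 as to activation: plate controls were assay buffer for no effect and maximal serotonin response for full effect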); settings: Fluo-4 calcium flux, at 10 µM; hits give high values
[13] = serotonin-gated TRPC4 signal block – cell-based, second counter screen, HEK293 TRPC4/5HT1a, Fluo-4, counter-screen for TRPC4 inhibitor project, confirmation (AID 434978;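 active = primary screen active whose calcium signal fell more than 3 SD beyond the full-serotonin control mean in both duplicate plates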;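 also: serotonin given first at submaximal then at maximal dose after compound preincubation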); settings: Fluo-4 calcium flux, at 10 µM, serotonin added to trigger calcium flux; hits give high values
[14] = tested on: TRPC4 (mouse), co-expressed with 5HT1a in HEK293; assay: enhancement of serotonin-evoked TRPC4 response – cell-based, second counter screen, HEK293 TRPC4/5HT1a, Fluo-4, counter-screen for TRPC4 potentiator project, confirmation (AID 434979;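 active = signal rise over 3 SD above mean of control wells given weak agonist, in both repeats and first screen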); settings: Fluo-4 calcium flux, at 10 µM, serotonin added at its EC20 dose; hits give high values
[15] = nonspecific calcium rise without TRPC4 – cell-based, HEK293 mu-opioid receptor line, counter-screen for TRPC4 activator project, confirmation (AID 449723;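 active = hit in primary screen, with calcium signal over 5 SD above buffer well mean in both duplicates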;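 also: counter screen cells carry the mu-opioid receptor alone and lack TRPC4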); settings: HEK293 mu-opioid cells, Fluo-4 calcium fluorescence, at 10 µM; hits give high values
[16] = nonspecific potentiation of DAMGO calcium response – cell-based, HEK293 mu-opioid receptor line, counter-screen for TRPC4 allosteric potentiator project, confirmation (AID 449724;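 active = calcium signal rise more than 3 SD above the low-dose agonist control mean, in both duplicate plates and the primary screen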); settings: HEK293 mu-opioid receptor cells, Fluo-4 calcium flux, at 10 µM, compound added before EC20 DAMGO stimulus; hits give high values

Cc1ccc(S(=O)(=O)/N=C2/NC(=O)/C(=C\c3cc(Br)cc(Br)c3O)S2)cc1
active: potentiation [4] 35% | activation [10] 447% | activation [12] 45.6% | potentiation [14] 9.14% | activation [15] 60.8% | activation [16] 600%
inactive: outcome [1] | outcome [2] | outcome [3] | outcome [5] | outcome [6] | outcome [7] | outcome [8] | outcome [9] | outcome [11] | outcome [13]

O=C(Nc1ccncc1)c1ccc(Cl)c(S(=O)(=O)N2CCc3ccccc32)c1
inactive: outcome [2] | outcome [3] | outcome [4] | outcome [5] | outcome [6] | outcome [7] | outcome [8] | outcome [9] | outcome [10] | outcome [11] | outcome [13] | outcome [14] | outcome [15] | outcome [16]
active: activation [1] 108% | activation [12] 17.7%

Cc1sc2ncnc(NCC(c3ccco3)N(C)C)c2c1C (stereo not given)
active: activation [1] 202% | activation [2] 116% | activation [12] 91.1%
inactive: outcome [3] | outcome [4] | outcome [5] | outcome [6] | outcome [7] | outcome [8] | outcome [9] | outcome [10] | outcome [11] | outcome [13] | outcome [14] | outcome [15] | outcome [16]

CNC[C@H](Cc1ccccc1)NC[C@@H](Cc1cccc2ccccc12)NCCc1ccc(C)cc1
active: activation [1] 228% | activation [12] 68.3% | activation [15] 37.9%
inactive: outcome [2] | outcome [3] | outcome [4] | outcome [5] | outcome [6] | outcome [7] | outcome [8] | outcome [9] | outcome [10] | outcome [11] | outcome [13] | outcome [14] | outcome [16]

COc1ccc(-c2nc(CSCC(=O)NC3CCN(Cc4ccccc4)CC3)c(C)o2)cc1OC
inactive: outcome [2] | outcome [3] | outcome [4] | outcome [5] | outcome [6] | outcome [7] | outcome [8] | outcome [9] | outcome [11] | outcome [13] | outcome [14] | outcome [15] | outcome [16]
active: activation [1] 107% | activation [10] 99.5% | activation [12] 23.1%

CCn1c(CN2CCN(Cc3ccc(C)cc3)C(CCO)C2)nc2ccccc21 (stereo not given)
inactive: outcome [3] | outcome [4] | outcome [5] | outcome [6] | outcome [7] | outcome [8] | outcome [9] | outcome [11] | outcome [13] | outcome [14] | outcome [15] | outcome [16]
active: activation [1] 129% | activation [2] 73% | activation [10] 61.5% | activation [12] 32.4%

Cc1ccccc1N1CC(O)(c2ccccc2)[N+]2=C1SCC2 (stereo not given)
active: activation [1] 73% | activation [10] 39%
inactive: outcome [2] | outcome [3] | outcome [4] | outcome [5] | outcome [6] | outcome [7] | outcome [8] | outcome [9] | outcome [11] | outcome [12] | outcome [13] | outcome [14] | outcome [15] | outcome [16]

CCOc1ccc(S(=O)(=O)Nc2cccc(C(=O)NCC(c3ccccc3)N(C)C)c2)cc1 (stereo not given)
inactive: outcome [2] | outcome [3] | outcome [4] | outcome [5] | outcome [6] | outcome [7] | outcome [8] | outcome [9] | outcome [11] | outcome [12] | outcome [13] | outcome [14] | outcome [15] | outcome [16]
active: activation [1] 255% | activation [10] 43%

CN1CCN(c2ccc(NC(=O)COc3cccc4ccccc34)cc2)CC1
inactive: outcome [2] | outcome [3] | outcome [4] | outcome [5] | outcome [6] | outcome [7] | outcome [8] | outcome [9] | outcome [10] | outcome [11] | outcome [12] | outcome [13] | outcome [14] | outcome [15] | outcome [16]
active: activation [1] 135%

CC(C)(C)[C@H]1C=C(C(=O)NCc2ccccc2)O[C@@H](OCc2ccc(CO)cc2)C1
active: activation [1] 68% | activation [10] 24.5%
inactive: outcome [2] | outcome [3] | outcome [4] | outcome [5] | outcome [6] | outcome [7] | outcome [8] | outcome [9] | outcome [11] | outcome [12] | outcome [13] | outcome [14] | outcome [15] | outcome [16]

Cc1ccc(C)c(-n2cc(CNCCCn3cccn3)c(-c3ccccc3)n2)c1
active: activation [1] 288% | activation [2] 129% | activation [10] 48.5% | activation [12] 29.9%
inactive: outcome [3] | outcome [4] | outcome [5] | outcome [6] | outcome [7] | outcome [8] | outcome [9] | outcome [11] | outcome [13] | outcome [14] | outcome [15] | outcome [16]

Cn1c(N2CCN(C(=O)Nc3ccc(C(F)(F)F)cc3)CC2)nc2ccccc21
inactive: outcome [2] | outcome [3] | outcome [4] | outcome [5] | outcome [6] | outcome [7] | outcome [8] | outcome [9] | outcome [10] | outcome [11] | outcome [13] | outcome [14] | outcome [15] | outcome [16]
active: activation [1] 81% | activation [12] 31.2%

CCc1ccc(C(=O)c2cnc3ccc(OC)cc3c2N2CCN(CC)CC2)cc1
inactive: outcome [2] | outcome [3] | outcome [4] | outcome [5] | outcome [6] | outcome [7] | outcome [8] | outcome [9] | outcome [10] | outcome [11] | outcome [12] | outcome [13] | outcome [14] | outcome [15] | outcome [16]
active: activation [1] 283%

O=C(COc1cc(Cl)c(Cl)cc1Cl)NCCc1ccccn1
inactive: outcome [2] | outcome [3] | outcome [4] | outcome [5] | outcome [6] | outcome [7] | outcome [8] | outcome [9] | outcome [11] | outcome [13] | outcome [14] | outcome [15] | outcome [16]
active: activation [1] 60% | activation [10] 53.5% | activation [12] 12.5%

Cc1onc(-c2ccccc2Cl)c1C(=O)N1CCN(C/C=C/c2ccccc2)CC1
active: activation [1] 190% | activation [10] 38.5%
inactive: outcome [2] | outcome [3] | outcome [4] | outcome [5] | outcome [6] | outcome [7] | outcome [8] | outcome [9] | outcome [11] | outcome [12] | outcome [13] | outcome [14] | outcome [15] | outcome [16]

Source: PubChem BioAssay
